About 3,800 (1.2%) of roughly 330,000 compounds were called active. This is one part of a sample in which actives are shown more often than they occur. A number with no mark means an inactive call. Cut-off read from the data, not from the text of the source: active = inhibition above about 15%; inconclusive = no clear call, values can overlap the other calls; inactive = below that.
Biological target: NAD-dependent protein deacylase sirtuin-5, mitochondrial (Homo sapiens) (UniProt Q9NXA8)
Assay: SIRT5 desuccinylase inhibitors, primary screen, biochemical, fluorescence imaging, single point, set 5 (AID 652115)
Conditions: Purified SirT5, succinyl-peptide AMC, trypsin-coupled fluorescence; at 15 µM; stronger effect = higher value

Chain of NAD-dependent protein deacylase sirtuin-5, mitochondrial (Homo sapiens) (Q9NXA8 whole entry, looked up): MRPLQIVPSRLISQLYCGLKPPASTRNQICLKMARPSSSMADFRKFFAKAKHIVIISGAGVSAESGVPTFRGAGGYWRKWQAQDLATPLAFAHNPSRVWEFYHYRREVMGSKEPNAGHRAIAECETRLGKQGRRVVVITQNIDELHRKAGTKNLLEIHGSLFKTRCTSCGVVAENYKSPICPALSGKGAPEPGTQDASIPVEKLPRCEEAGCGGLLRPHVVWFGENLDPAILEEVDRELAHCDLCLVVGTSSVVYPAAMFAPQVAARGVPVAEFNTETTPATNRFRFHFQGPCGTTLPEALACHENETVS

Question: `CN(C)CC(=O)Nc1ccc2c(c1)[C@H]1C[C@H](CC(=O)NCc3ccccc3)O[C@@H](CO)[C@H]1O2` was tested. Which inhibition did it give?
Answer: -5.86%

Question: For `C[C@H]1CN([C@@H](C)CO)C(=O)c2cc(-c3cccc(F)c3)cnc2O[C@@H]1CN(C)C(=O)c1ccccn1`, which inhibition is on record?
Answer: 0.073%

Question: For `O=C(C[C@H]1CC[C@@H]2[C@H](COC[C@H](O)CN2S(=O)(=O)c2ccccc2)O1)N1CCOCC1`, which inhibition is on record?
Answer: -0.872%

Question: For `C[C@H]1CN([C@@H](C)CO)S(=O)(=O)c2ccc(C3=CCCC3)cc2O[C@@H]1CN(C)Cc1ccccc1`, which inhibition is on record?
Answer: 24.3% (active)

Question: How did the inhibition turn out when `COc1cccc(OCC(=O)Nc2ccccc2C(N)=O)c1` was run?
Answer: 29.5% (active)

Question: Which inhibition does the source give for `COc1ccc(C2C3=C(CCCC3=O)N(CC(=O)O)C3=C2C(=O)CCC3)cc1` here?
Answer: -6.31%

Question: How did the inhibition turn out when `COc1ccc(S(=O)(=O)Nc2ccc3c(c2)C(=O)N([C@@H](C)CO)C[C@H](C)[C@@H](CN(C)S(=O)(=O)c2ccc(C)cc2)OCCCC[C@@H](C)O3)cc1` was run?
Answer: 4.83%

Question: `OC[C@@H]1CN(Cc2cccs2)C[C@H](n2cnc3c(Nc4ccccc4)ncnc32)O1` was tested. Which inhibition did it give?
Answer: 19.4% (active)

Question: `C[C@H]1CN([C@@H](C)CO)S(=O)(=O)c2ccc(C#CC3CCCC3)cc2O[C@H]1CN(C)C(=O)Cc1ccncc1` was tested. Which inhibition did it give?
Answer: -0.107%

Question: For `CC1CCN(C(=S)c2cccc(O)c2)CC1`, which inhibition is on record?
Answer: 0.61%

Question: How did the inhibition turn out when `COc1cnc(SCc2ccc(Cl)c(Cl)c2)nc1Cl` was run?
Answer: -1.51%

Question: With `COCC(=O)N1C[C@H]2[C@@H](c3ccccc31)[C@@H](CO)N2C(=O)NC(C)C` as the molecule, how does the inhibition read?
Answer: 0.583%

Question: With `O=C(O)C(c1ccccc1)N1C(=O)/C(=C\c2ccc(-c3cccc(Cl)c3)o2)SC1=S` (configuration not stated) as the molecule, how does the inhibition read?
Answer: 43.9% (active)

Question: How did the inhibition turn out when `COc1ccc2c3c([nH]c2c1)[C@H](CO)N(C(=O)c1ccccc1)CC31CN(C(=O)Nc2cccc(F)c2)C1` was run?
Answer: 1.05%

Question: With `Cc1ccc(NS(=O)(=O)c2ccc(N/N=C/c3ccccc3OCC(=O)O)c([N+](=O)[O-])c2)c(C)c1` as the molecule, how does the inhibition read?
Answer: -2.15%

Question: Which inhibition does the source give for `C[C@H]1CN([C@@H](C)CO)C(=O)c2cc(C#CC3CCCC3)cnc2O[C@H]1CN(C)C(=O)c1ccncc1` here?
Answer: 5.96%

Question: With `O=C1/C(=C/c2ccc3c(c2)OCO3)CCC/C1=C\c1ccc2c(c1)OCO2` as the molecule, how does the inhibition read?
Answer: 15.2% (active)

Question: For `C/C=C/c1ccccc1[C@@H]1[C@@H](CO)N(S(=O)(=O)c2cccc(F)c2)[C@H]1C#N`, which inhibition is on record?
Answer: 2.5%

Question: How did the inhibition turn out when `COC(=O)C(CC#Cc1ccc2c(c1)[C@]1(C(=O)N2)[C@H](c2ccccc2OCCO)N2[C@H](c3ccccc3)[C@H](c3ccccc3)OC(=O)[C@H]2[C@@H]1C(N)=O)C(=O)OC` was run?
Answer: 19.5% (active)

Question: How did the inhibition turn out when `C[C@@H]1CN([C@@H](C)CO)C(=O)c2cc(NC(=O)Cc3ccccc3)ccc2O[C@H]1CN(C)Cc1ccc(Cl)c(Cl)c1` was run?
Answer: 14.1%

Question: With `CC(=O)c1ccc(NC(=O)Cn2c(=O)oc3ccccc32)cc1` as the molecule, how does the inhibition read?
Answer: -1.5%

Question: `CO[C@H]1CN(C)C(=O)c2ccc(NC(=O)Nc3c(C)noc3C)cc2OC[C@@H](C)NC[C@H]1C` was tested. Which inhibition did it give?
Answer: -5.86%

Question: With `C[C@H]1CN([C@@H](C)CO)C(=O)c2cccc(NC(=O)Nc3ccccc3)c2O[C@H]1CN(C)S(=O)(=O)c1ccc(F)cc1` as the molecule, how does the inhibition read?
Answer: -1.45%

Question: `CC(=O)Nc1ccc2c3c(ccc([N+](=O)[O-])c13)CC2` was tested. Which inhibition did it give?
Answer: -1.7%

Question: For `Clc1ccc(Nc2ccc3ccccc3n2)cc1`, which inhibition is on record?
Answer: -0.101%

Question: For `C[C@@H]1CN([C@@H](C)CO)S(=O)(=O)c2ccc(/C=C/c3ccccc3)cc2O[C@H]1CN(C)Cc1ccccc1`, which inhibition is on record?
Answer: -1.92%

Question: For `C[C@@H]1CN([C@H](C)CO)C(=O)c2cccc(NS(C)(=O)=O)c2O[C@@H]1CN(C)S(=O)(=O)c1cccs1`, which inhibition is on record?
Answer: 1.65%

Source: PubChem BioAssay AID652115 (Broad Institute, 2013)
